Compound activity deposited in PubChem by National Center for Advancing Translational Sciences (NCATS).
AID923: qHTS Assay for Allosteric/Competitive Inhibitors of Caspase-1: Spectroscopic Profiling in AFC Spectral Region; compound fluorescence, AFC spectral region (405/520 nm); Potency, µM (series often up to 57.5 µM), without a hit: at the top dose fluorescence increase, hits mostly activators; hit rate 1.1% among 75,000; also: potency is read from the fitted curve at half-maximal effect; 0% is about no effect
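Baseline compound fluorescence (AFC region, 405 nm ex/520 nm em) taken from the intercept of kinetic reads with 50 nM caspase-1 and 5 uM Ac-WEHD-AFC; normalized to an on-plate AFC standard curve; compounds titrated up to 57 uM.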
HSD17B inhib: qHTS Assay for Inhibitors of HSD17B4, hydroxysteroid (17-beta) dehydrogenase 4; 3-hydroxyacyl-CoA dehydrogenase type-2 (Homo sapiens), Q99714; recombinant HSD17B10, NADH fluorescence kinetic; Potency, µM (series often up to 57.1 µM), for inactives: at the highest dose activity change, negative = inhibition, most hits filed as inhibitors; hit rate 7.6% among 75,000; AID 893, 2007;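 also: the protocol describes HADH2 (HSD17B10) and not the HSD17B4 of the title; potency is read from the fitted curve at half-maximal effect; % is scaled to controls: 0 for no effect and ±100 for the full control effect; nearly all actives have a fitted effect of over 70% in size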
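20 nM HADH2, pH 9.0 Tris/Tween; cpd preinc 15 min RT; start w/ 1 mM NAD+ + 90 uM b-hydroxybutyryl-CoA; kinetic fluor ex360/em450 q30s x 4 min; delta last-first.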
A350 fluor: qHTS Assay for Spectroscopic Profiling in A350 Spectral Region; Compound autofluorescence, 340/450 nm, Alexa 350 dye-equivalents; hits give high values; max dye-equivalent concentration, M; hit rate 11% among 59,000; AID 590, 2007; in the data active = max dye-equivalent concentration above about 10 nM; inconclusive = mostly about 1.1 nM to 9.6 nM
4-MU autofl: qHTS Assay for Spectroscopic Profiling in 4-MU Spectral Region; compound autofluorescence, 340/450 nm, 4-MU equivalents; hits give high values; max dye-equivalent concentration, M; hit rate 11% among 59,000; AID 589, 2007; in the data active = max dye-equivalent concentration above about 10 nM; inconclusive = mostly about 1.1 nM to 9.6 nM
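Compounds in 100 mM Tris, pH 8.0, incubated 15 min at room temperature, then fluorescence read at 340 nm excitation/450 nm emission. Signal converted to 4-MU dye-equivalent concentration using an on-plate six-point 4-MU standard curve.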
HADH2 inhib: qHTS Assay for Inhibitors of HADH2 (Hydroxyacyl-Coenzyme A Dehydrogenase, Type II); recombinant HADH2, NADH fluorescence, beta-hydroxybutyryl-CoA; Potency, µM (highest dose often 57.1 µM), inactives show top-dose activity change, negative = inhibition, actives largely listed as inhibitors; hit rate 3.4% among 73,000; also: potency is read from the fitted curve at half-maximal effect; % is scaled to controls: 0 for no effect and ±100 for the full control effect; nearly all actives have a fitted effect of over 60% in size
Target sequence (Q99714 whole entry, looked up, one chain of several): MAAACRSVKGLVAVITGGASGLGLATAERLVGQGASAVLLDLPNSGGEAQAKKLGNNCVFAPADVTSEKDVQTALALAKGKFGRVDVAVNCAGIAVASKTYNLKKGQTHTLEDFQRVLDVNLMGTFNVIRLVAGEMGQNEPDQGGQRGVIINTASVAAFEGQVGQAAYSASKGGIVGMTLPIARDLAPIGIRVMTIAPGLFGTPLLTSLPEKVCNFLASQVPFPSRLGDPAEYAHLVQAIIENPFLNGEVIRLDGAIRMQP
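NADH fluorescence (ex 360/em 450 nm) read every 30 s for 4 min; activity taken as last-minus-first time point difference. Enzyme 20 nM, NAD+ 1 mM, beta-hydroxybutyryl-CoA 90 uM, pH 9.0 Tris buffer.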
CRE-bla Fsk: Cell signaling CRE-BLA (Fsk stim); CHO CRE-bla reporter (cAMP response element driving beta-lactamase), forskolin EC10, beta-lactamase ratio; Potency, µM (highest dose often 38.2 µM), inactives show at the highest dose activity change, negative = inhibition, usual class: activators; hit rate 2.5% among 71,000; AID 662, 2007; active = well fitted activation curve with a large enough effect in the signal ratio, with a control signal flat, not every such curve was filed as active; inconclusive = small, poorly fitted or top-dose-only effect, or effect the other way, or a change in a side signal; the % refers to the signal ratio; also: potency is read from the fitted curve at half-maximal effect; % of control where 0% means no effect
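Cells were plated overnight at 37 °C, exposed to compound titrations plus EC10 NKH 477 for 3 h, then given CCF4 dye for 2 h at room temperature. Blue/green (460/530 nm) ratio was converted to %Activity and AC50 values calculated.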
* = called active by the depositor; i = inactive; u = inconclusive; x = no result shown; [ ] = another dose, or the depositor's remark. Sampled rows, rich in hits. Any-hit rate of the full collection: about 14%. Unless noted, calls follow the shape of the dose curve; as a rule, active = well fitted curve in the direction sought with a large enough effect; inconclusive = small, poorly fitted or top-dose-only effect, or another doubt; inactive = no such curve, though single readings can be large; an effect the other way counts as inactive or inconclusive.

SMILES | AID923 | HSD17B inhib | A350 fluor | 4-MU autofl | HADH2 inhib | CRE-bla Fsk
COc1ccc(C2C3=C(CCCC3=O)Nc3nc4ccccc4n32)c(OC)c1OC (stereo unspecified) | 5% | 2.5µM* | 5.3e-07M* | 5.8e-07M* | 25µM* | 0%
c1ccc2c(c1)CC(N1CCN(c3cccc4c3OCCO4)CC1)C2 | -4% | 3% | x | x | 6% | x
CCOCCOCC | 4% | -3% | x | x | 0% | -5%
CCN1CCCC1CNC(=O)c1ccc2c(=O)n(CCOC)c(=O)[nH]c2c1 (stereo unspecified) | 0% | 25µM* | 8.9e-08M* | 8.8e-08M* | u | 1%
O=C1[C@H]2[C@H]3[C@H](O)[C@H](O)C/C(=N/OCc4ccccc4)[C@@H]3CC[C@@H]2C(=O)N1Cc1ccccc1 | 0%[11.5 µM] | 4%[11.4 µM] | x | x | 0%[11.4 µM] | x
COC(=O)c1[nH]c2cc(OC)ccc2c1NC(=O)CN1CCN(c2cccc(C)c2)C(C)C1 (stereo unspecified) | x | x | i | i | x | x
O=c1oc2ccccc2n1CSc1nc2ccccc2s1 | -1% | 10% | u | 1.5e-08M* | -6% | u
COc1ccc(CNc2nc(-c3cccnc3)nc3ccccc23)c(OC)c1 | 2% | u | i | i | u | 3.2µM*
CCc1nnc(NC(=O)C2CCN(c3nccc(C)n3)CC2)s1 | 1% | 32µM* | i | i | -28% | u
Cc1cccc(/N=C/c2c(O)cc(C)oc2=O)n1 | 7% | -18% | u | 1.1e-08M* | 0% | -7%
Cn1c(SCC(=O)NCc2ccc3c(c2)OCO3)nnc1-c1cc2ccccc2cc1O | 1% | u | u | u | -5% | -17%
COc1ccc(CCNC(=O)c2nn(C)cc2Cl)cc1 | 0% | 0% | 1.7e-08M* | u | -1% | -9%
CS(=O)(=O)c1ccc(CNC(=O)[C@@H]2C[C@H]2[C@@H](NP(=O)(c2ccccc2)c2ccccc2)c2ccccc2)cc1 | -2% | u | x | x | -6% | -15%
CCOC(=O)CSc1nnc(CNC(=O)c2ccc(OC)cc2)n1Cc1ccccc1 | 1% | 7% | i | i | -1% | 1%
Cn1cccc1C(=O)N1CCC2(CCCN(Cc3nccs3)C2)CC1 | 7% | 12% | i | i | -3% | 0%
COc1ccc(OC)c(C2C3=C(CCCC3=O)Nc3nc4ccccc4n32)c1 (stereo unspecified) | 0% | -19% | 3.3e-08M* | 3.4e-08M* | 0% | u
CCc1nc(C)c(C#N)c2cc(OC)c(OC)cc12 | 0% | 16% | x | x | 14% | u
COc1cccc(OC)c1OCCNC[C@@H]1CSc2ccccc2O1 | 0% | -5% | i | i | -14% | -13%
O=C(Nc1nccs1)C1CCCN1S(=O)(=O)c1ccc(F)cc1 (stereo unspecified) | 2% | -8% | i | i | -4% | -6%
O=C(O)c1cc(-c2ccc(Cl)cc2)n[nH]1 | 8% | -2% | x | x | -4% | -7%
O=c1c(-c2ccc(Br)cc2)coc2c(CN3CCOCC3)c(O)ccc12 | 1% | 32µM* | 1.8e-07M* | 1.4e-07M* | -12% | 13%
COc1ccc(-c2csc(N(CC3CCCO3)C(=O)c3cccs3)n2)cc1 (stereo unspecified) | 2% | -6% | i | i | -12% | 9%
O=C(CCN1C(=O)COc2ccccc21)NCc1cccs1 | -2% | -2% | 2.3e-08M* | 1.7e-08M* | -4% | -1%
O=C1NCCCC2c3cc(O)c4ccccc4c3OC12N1CCCCC1 (stereo unspecified) | 18% | u | u | 2.9e-08M* | u | u
O=C(NC1CCCCC1)N(CCN1CCOCC1)Cc1cc2cc3c(cc2[nH]c1=O)OCCO3 | 1% | 25µM* | 2.3e-07M* | 2.4e-07M* | u | u
SMILES | AID923 | HSD17B inhib | A350 fluor | 4-MU autofl | HADH2 inhib | CRE-bla Fsk
CCCN1CCN(C(=O)Cn2cccc2C(=O)c2ccccc2)CC1 | 1% | -5% | i | i | -3% | u
Cn1c(=O)c2c(nc(N/N=C\c3ccccc3C(=O)O)n2C)n(C)c1=O | 0%[11.5 µM] | 4%[11.4 µM] | i | i | 24%[11.4 µM] | -4%[7.6 µM]
CCN(CC)CCN(Cc1cc2cc3c(cc2[nH]c1=O)OCCO3)C(=O)NC1CCCCC1 | 9% | 25µM* | 2.4e-07M* | 3.2e-07M* | u | 15%
COC(=O)[C@@H]1CC[C@H](C)[C@@H](c2ccc(C)cc2)N1C(=O)c1ccc(/C=N\O[C@@H](C)CN2CCCc3nc(C)c(C)cc32)cc1 | -1%[11.5 µM] | 9%[11.4 µM] | x | x | 14%[11.4 µM] | x
Cc1csc(OCc2ccc(C#N)cc2)n1 | -1% | -9% | 1e-08M* | u | 9% | u
Cc1cccc(NC(=O)CSc2nnc(-c3ccccc3C)o2)c1 | 1% | 9% | i | i | 18% | -4%
CC(=O)Nc1ccc(NS(=O)(=O)c2cn(C)c(=O)n(C)c2=O)cc1 | -2% | 7% | x | x | -2% | 28%
CCn1cc(C(=O)Nc2cccc(NC(C)=O)c2)c2cc(OC)c(OC)cc2c1=O | -1% | -1% | i | i | -5% | u
CCOC(=O)c1[nH]c(C)c(C(=O)NCCc2ccc(OC)cc2)c1C | 1% | 5% | i | i | 4% | u
CN1C(=O)N(C)C2(c3ccccc3)N(C)C(=O)NC12c1ccccc1 (stereo unspecified) | 0% | 11% | i | i | 9% | u
CC1CC(=O)C2=C(C1)Nc1ncnn1C2c1ccccc1 (stereo unspecified) | 1% | 453% | 2.9e-08M* | 2.5e-08M* | -3% | -4%
Cc1nc2ccc3nc(NC(=O)c4ccc5c(c4)OCCO5)sc3c2s1 | 1% | u | u | u | 106% | -3%
COc1ccc(C2C3=C(CCCC3=O)Nc3nc4ccccc4n32)cc1OC (stereo unspecified) | 3% | 16µM* | 7.6e-08M* | 1e-07M* | u | 2%
CCc1ccc2[nH]c(=O)c(CN(Cc3ccc4c(c3)OCO4)C(=O)c3ccco3)cc2c1 | -1% | u | u | u | 14% | u
CC1N=C2c3ccccc3N=C(SCc3cc(=O)n4cc(Cl)ccc4n3)N2C1=O (stereo unspecified) | 1% | u | 3.3e-08M* | 3.4e-08M* | -6% | u
CC(C)C1N=C2c3ccccc3N=C(SCc3cc(=O)n4ccccc4n3)N2C1=O (stereo unspecified) | 1% | 3% | 2.7e-08M* | 2.9e-08M* | -7% | u
CC/C(=C(\c1ccccc1)c1ccc(OCCN(C)C)cc1)c1ccc(O)cc1 | 2% | 1% | x | x | -15% | u
COCc1c(C(=O)OCC(=O)N2c3ccccc3CC2C)oc2ccccc12 (stereo unspecified) | 0% | -5% | i | i | -4% | u
COC(=O)c1ccc(CSc2nnc3n(Cc4ccccc4OC)c(=O)c4ccccc4n23)o1 | -1% | 25µM* | i | i | u | -1%
